Laboratory results reported in PubChem BioAssay AID720690 (Broad Institute, 2013).
Entries with a potency or affinity are not part of this list. Active and inactive are the calls of the source.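 The calls were made as follows: active = every repeat run showing a signal drop whose fitted half-maximal concentration is at most twice the top tested concentration; inconclusive = repeat runs disagree, or flat partial drop, or poor fit; inactive = the rest.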

assay: HEK293T cytotoxicity, dose response, cytotoxicity control for miR-122 modulator project, cell-based, activator set, cherry-pick (AID 720690); conditions: HEK293T viability, CellTiter-Glo luminescence, 48 h; series mostly up to 26 µM; activity change, negative = cytotoxicity: at the top concentration;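 also: 0% = neutral control wells and -100% = MG132 cytotoxic control wells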

Compound | activity change, negative = cytotoxicity
O=C(N/N=C/c1ccco1)c1cccc(N2CCCC2=O)c1 | -1.22% (inactive)
CCCN(C[C@@H]1N[C@@H](CO)[C@H]1c1ccc(-c2cccnc2)cc1)C(C)=O | -1.05% (inactive)
COCC(=O)NC[C@H]1[C@@H](c2ccc(C3=CCCC3)cc2)[C@@H](CO)N1C(=O)C1CC1 | -4.55% (inactive)
